From the supplement of paper PMC6555819

Legend:
Assay in all cases: PBM binding z-score (relative to random genomic background probes); higher = stronger binding; sequences stand for … in GC…GCGATTGACAGCGTAGAATGAAGG
[1] = system: FXR:RXRa (NR concentration 270 nM, RXRa partner concentration 90 nM)
Procedure, shortened: (§1)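 Ligand-free nuclear receptor dimers were applied to custom Agilent 4×180K protein-binding microarrays whose double-stranded probes carried direct-repeat seeds, single-nucleotide variants, half-site ablations and random human genomic background sequences in 34-nt variable regions. Incubation lasted 1 h. Binding z-scores were computed against the random background probes from regression-normalized fluorescence.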

[2] = system: LXRa:RXRa (NR concentration 270 nM, RXRa partner concentration 90 nM)
Procedure, shortened: as §1

[3] = system: LXRa homodimer (NR concentration 270 nM)
Procedure, shortened: as §1

[4] = system: LXRb:RXRa (NR concentration 270 nM, RXRa partner concentration 90 nM)
Procedure, shortened: as §1

[5] = system: LXRb homodimer (NR concentration 270 nM)
Procedure, shortened: as §1

[6] = system: PPARa:RXRa (NR concentration 270 nM, RXRa partner concentration 90 nM)
Procedure, shortened: as §1

[7] = system: PPARg:RXRa (NR concentration 180 nM, RXRa partner concentration 90 nM)
Procedure, shortened: as §1

[8] = system: PPARg:RXRa 270nM:90nM, anti-RXR (NR concentration 270 nM, RXRa partner concentration 90 nM)
Procedure, shortened: as §1

[9] = system: PPARg:RXRa 30nM:10nM, anti-RXR (NR concentration 30 nM, RXRa partner concentration 10 nM)
Procedure, shortened: as §1

[10] = system: PPARg:RXRa 90nM:30nM, anti-RXR (NR concentration 90 nM, RXRa partner concentration 30 nM)
Procedure, shortened: as §1

Sequence | PBM binding z-score [1] | PBM binding z-score [2] | PBM binding z-score [3] | PBM binding z-score [4] | PBM binding z-score [5] | PBM binding z-score [6] | PBM binding z-score [7] | PBM binding z-score [8] | PBM binding z-score [9] | PBM binding z-score [10]
CAGCGTAGGTCAGGGCCAGTATAGGAGGAACGTT | 1.79 | 1.23 | -0.344 | 0.759 | -1.03 | 2.46 | 0.896 | 0.918 | -0.272 | 0.0961
GCAGACAGGTTAAACGCAGGTAACTCAGGGTGGC | 0.61 | 1.65 | -0.225 | 0.687 | -0.662 | 1.7 | 0.69 | 0.222 | -0.592 | -0.245
CTCGAAAGGTCGGTTGCGGTGAGTATACGGATAA | 2.08 | 1.5 | 0.16 | 1.38 | 0.241 | 2.17 | 0.168 | 0.893 | 0.195 | 0.654
CGTCAAAGTTCAACTAAGGTAACGCAAAGCACGC | 7.01 | 6.31 | 4.34 | 4.15 | 1.94 | 5.28 | 5.24 | 5.67 | 2.5 | 4.74
ATACCAAGGTGATCTTGAGGTCGTTGATACTAAC | 2.36 | 2.49 | 1.86 | 1.92 | 0.411 | 1.91 | 0.527 | 0.843 | -0.161 | 0.624
TGAATGAGGTTATGAGATCAGGGAACGTTGCAAA | 1.67 | 1.4 | -0.558 | 0.95 | -0.381 | 3.11 | 1.64 | 1.96 | 0.899 | 1.31
CAAACTAGGCCACCGGAAGGTCAAAGTCCGCATG | 2.96 | 3.08 | 3.39 | 3.15 | 0.364 | 4.46 | 5.26 | 5.14 | 1.86 | 4.33
GCTTGTCGATCAAGGTTAAGAAAGACTAAGCTAA | 0.467 | 0.896 | -0.687 | 0.589 | -0.963 | 1.17 | -0.154 | 0.57 | 0.0048 | 0.112
TCGCGTAGGTTAGGGGCATTCAGAATGGCGTCGA | 0.432 | 0.41 | -0.522 | 0.996 | 0.176 | 1.04 | -0.162 | 1.01 | 1.38 | 1.41
GCGACTGGGGCAACAGCAGGTTACCATAACTTAA | 0.03 | 1.28 | -0.408 | 0.734 | -0.94 | 1.25 | 1.43 | 1.47 | -0.0459 | 0.485
TTGCCAAGGTGAAGGTCGTTGATCCCTCTGTAGA | 2.38 | 1.79 | -0.705 | 1.45 | -1.15 | 2.12 | 0.85 | 2.06 | 0.251 | 1.41
GCTCGGAGGACAAGGTCAGAGATTTGTCCGTAGA | 1.22 | 1.62 | -0.347 | 1.2 | -0.658 | 2.13 | 0.719 | 1.53 | -0.349 | 0.587
ATCTCTAGGTAACCAAGGTCAGTGAATGCCGAAC | 1.59 | 2.3 | 1.46 | 1.91 | 0.895 | 2.72 | 1.79 | 1.92 | 0.476 | 1.39
TATACAGGGTCAATGGCCAGAGTACGAATGTCGA | 5.92 | 5.45 | 1.39 | 3.89 | 2.05 | 5.16 | 5.11 | 4.94 | 2.12 | 3.87
CCTAGCAGGCCAATTTGGGTCACTCAAGGCTTGA | 1.3 | 1.3 | -0.0886 | 1.16 | -1.16 | 2.37 | 0.558 | 0.917 | -0.434 | 0.671
AGAATGAGGTTATTAATATCAGGGAATTGCGGTC | 1.19 | 1.32 | 0.394 | 1.3 | -0.0827 | 2.47 | 1.54 | 1.67 | 0.598 | 1.35
GCGACTGGGGCGAAGCAGGTTACCATAAGGTTGG | -0.35 | -0.539 | -0.81 | -0.315 | -1.13 | 0.234 | 0.378 | -0.549 | -0.972 | -0.732
CAAACTAAGTCAAGGTCAAAGTCGGTTTGTGCCA | 4.9 | 5.29 | 5.4 | 4.15 | 1.52 | 4.7 | 2.82 | 3.64 | 1.62 | 2.78
GCTATTAGTTGTAAGGGCAACCGAATGATTCTCG | 0.301 | 0.305 | 0.235 | 0.38 | -0.00961 | 0.472 | 0.397 | 0.63 | 0.129 | 0.634

Sequence | PBM binding z-score [1] | PBM binding z-score [2] | PBM binding z-score [3] | PBM binding z-score [4] | PBM binding z-score [5] | PBM binding z-score [6] | PBM binding z-score [7] | PBM binding z-score [8] | PBM binding z-score [9] | PBM binding z-score [10]
TAGCCTCGGTCAGATCGGGCCAGTATACGCTATA | -0.00556 | -0.383 | -0.622 | -0.821 | -0.951 | -0.586 | 0.128 | -0.706 | -0.684 | -1.07
TGTCAAAGTTCAAAGGAAACGTAAGTATCCACAC | 6.34 | 5.91 | 3.73 | 3.56 | 1.37 | 4.94 | 7.64 | 7.15 | 4.84 | 6.6
AGAATGAGGTTACCAAAGATCAGAGAAACGCTTG | 2.03 | 6.18 | 0.173 | 3.6 | -0.0648 | 3.32 | 2.75 | 2.19 | 0.774 | 1.78
CGTCCAAGGTTATAGGAGGTCAGTGAAGACAGAT | 3.51 | 7.81 | 5.37 | 6.47 | 0.402 | 3.39 | 1.35 | 1.77 | 0.207 | 0.943
CCTCGGAGGACAGAAGGTCAGAACTGTCCGCTTT | 0.99 | 1.35 | 0.337 | 1.03 | -0.707 | 1.54 | -0.0634 | 0.635 | -0.743 | 0.0441
AGTATGAGGTTACCAAAGATCAGGGAAACGCTTG | 1.85 | 5.92 | 0.237 | 3.08 | 0.134 | 2.76 | 1.79 | 1.65 | 0.652 | 1.11
AGAACGAGGGCATTGAGTTGATAGCACGGGTGGC | 0.832 | 0.491 | -0.273 | 0.0744 | -0.545 | 1.26 | 1.02 | 0.78 | -0.308 | 6.55e-05
TCTAGCAGGCCAGAGGGTCACTCAAGAGGTACGG | 0.812 | 1.03 | -0.601 | 0.926 | -1.51 | 2.39 | 1.43 | 2.72 | 2.09 | 2.57
TTACCAAGGTGAGCTGAGGTCGTGGATCCAACTC | 1.09 | 0.85 | -0.734 | 0.827 | -1.47 | 2.1 | 0.337 | 0.913 | 0.0501 | 0.449
TCATTTAGGTAAATGCTAGGTGAAAGTCCGATCT | 0.568 | 0.673 | 0.0938 | 0.395 | 0.604 | 1.41 | 0.312 | 1.97 | 3.57 | 2.65
AGAACGAGGGCAACGAGTTGATAGCACGGGTGGC | 0.357 | 0.068 | -0.499 | -0.258 | -0.674 | 1.59 | 1.67 | 1.29 | 0.0508 | 0.609
TAGCCTAGGTCACTGGGCCAGTATAGTACGCATC | 3.22 | 2.31 | -0.331 | 1.92 | -0.779 | 4 | 5.05 | 4.62 | 1.68 | 3.41
ATCTCTAGGTAAGAAGTTCAGTGAAAGAGAGGAC | 0.325 | 0.566 | 0.243 | 0.366 | 0.539 | 0.924 | 1 | 2.09 | 0.954 | 1.86
TTACCAAGGTGAAGGGTCGTTGATGCACGCCTTG | 1.88 | 1.13 | -0.449 | 1.03 | -0.693 | 3.65 | 6.01 | 6.42 | 4.63 | 6.33
TAGCCTAGGTCAGGTCGGGCCAGTATACGCTATA | 2.66 | 1.06 | -0.52 | 0.724 | -0.502 | 1.71 | 0.639 | 0.781 | -0.544 | 0.204
CCGAGTGGGGCAGAAAGGTTACCATACCATCCGG | 0.579 | 0.723 | 0.104 | 0.959 | -0.975 | 2.23 | 1.76 | 2.79 | 0.657 | 2.3
CAAACTAGGTCAGAACAGGACAGTGAAGGATGAT | 1.81 | 1.26 | 0.299 | 0.616 | 0.235 | 3.34 | 5.81 | 4.56 | 2.45 | 3.64
ATACCAAGTTGATCGTGAGGTCGTTGATACTAAC | 1.48 | 1.03 | 0.823 | 1.31 | 0.171 | 1.22 | 0.148 | 0.229 | 0.0312 | 0.0356
AGTCAAAGTTCAAGACGAGGTAACGTAAAGCACG | 6.21 | 5.72 | 2.72 | 3.19 | 0.519 | 4.72 | 6.2 | 6.17 | 3.81 | 5.35
